# In PubChem BioAssay (NCATS):
# Values joined by “and” are separate entries in the source; they are usually repeats but may differ in a detail not shown here. Equal values may be shown once. Results filed as inconclusive are left out. Active and inactive are the calls of the source. The call rests on the fitted dose curve; in most records, active means well fitted cell-killing curve with a large enough effect; inconclusive means small, poorly fitted or top-dose-only effect, or effect the other way; inactive means no such curve, though single readings can be large or run the other way.
# Assay: Viability qHTS for spleen associated tyrosine kinase inhibitor (SYKi) drug resistant MV4-11 cells (AID 1963824); further: nearly all actives have a fitted effect of over 35% in size
# Conditions: SYKi-resistant MV4-11 viability, CellTiter-Glo, 72 h; series mostly up to 45 µM
# Outline: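 SYK-inhibitor-resistant MV4-11 AML cells were seeded at 500 per well onto compound and cultured 72 hours (37 °C, 5% CO2). CellTiter-Glo was then added, and after 10 min at room temperature, luminescence gave viability.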
# Potency means the concentration at half of the fitted maximal effect.
row,SMILES,Potency
1,CC(C)=C/C=C\[C@H](C)[C@H]1CC[C@]2(C)C[C@@H]3C(C)=CC(=O)C3/C(CO)=C\C[C@@H]12 (stereo partly specified),14.3 µM (active)
2,C=C1C(=O)O[C@@H]2[C@H]1CCC(C)=C1CCC(=O)O[C@]12C,2.59 µM (active)
3,O=C(/C=C/c1ccc(O)cc1)c1ccc(O)cc1O,11.8 µM (active)
4,C[C@H]1CC[C@@]2(OC1)O[C@H]1CC3C4CC[C@H]5C[C@@H](O)CC[C@]5(C)C4CC(=O)[C@]3(C)[C@H]1[C@@H]2C (stereo partly specified),inactive
5,O=S(=O)(/N=C/c1c(O)ccc2ccccc12)c1cccs1,inactive
6,CC1CCCC(SCC(O)C(=O)O)CC(=O)c2c(O)cc(O)cc2CC(=O)O1 (stereo unspecified),2.24 µM (active)
7,CC(=O)O[C@@H]1[C@@H](O)[C@H](O[C@@H]2[C@@H](O)[C@@H](O)[C@H](O[C@H]3[C@H](O[C@H]4[C@H](O[C@H]5CC[C@@]6(C)C(CC[C@]7(C)C6CC=C6[C@@H]8CC(C)(C)CC[C@]8(C(=O)O)CC[C@]67C)[C@]5(C)CO)O[C@H](CO)[C@@H](O)[C@@H]4O)OC[C@@H](O)[C@@H]3O)O[C@H]2C)OC[C@H]1O (stereo partly specified),3.9 µM (active)
8,CC(=O)/C=C/[C@H]1[C@](C)(O)[C@@H](O)[C@H](O)C2C(C)(C)CCC[C@@]21C (stereo partly specified),inactive
9,CC(=O)OC1C(O)CC(O[C@@H]2O[C@H](CO)[C@@H](O)[C@H](O)[C@H]2O)C2CCC3C(=O)OC(c4ccoc4)CC3(C)C21 (stereo partly specified),inactive
10,C/C=C1\[C@H](O[C@@H]2O[C@H](CO)[C@@H](O)[C@H](O)[C@H]2O)OC=C2C(=O)OCCc3ccc(O)c(c3)Oc3ccc(cc3)CCOC(=O)C[C@H]21,3.85 µM (active)
11,Cc1ccccc1CN1CCn2c1nc1c(c2=O)CN(Cc2ccccc2)CC1,inactive
12,CC1(CO)CCCC2(C)C3COC(=O)C3=CC(O)C12 (stereo unspecified),inactive
13,COc1cnc(-c2ccc(Cn3c(CC(C)(C)C(=O)O)c(SC(C)(C)C)c4cc(OC[C@@H]5Cc6ccccc6N5C(C)=O)ccc43)cc2)nc1,12.8 µM (active)
14,CC(=O)O[C@@H]1[C@@H](OC(=O)/C=C/c2ccccc2)[C@H](C)O[C@@H](O[C@H]2[C@@H]3C=CO[C@@H](O[C@@H]4O[C@H](CO)[C@@H](O)[C@H](O)[C@H]4O)[C@@H]3[C@@]3(CO)O[C@@H]23)[C@@H]1OC(C)=O,inactive
15,CC(=O)OC1CC(C)C2(CCC3(CC(=O)OC3O)O2)C2(C)CCCC(C)(C)C12 (stereo unspecified),10 µM (active)
16,NCC(CNc1nc(Nc2cccc(NC(=O)N3CCCC3)c2)ncc1I)C(=O)c1cccs1 (stereo unspecified),0.231 µM (active)

row,SMILES,Potency
1,O=c1[nH]c2ccccc2n1CCCN1CCN(C(c2ccccc2)c2ccccc2)CC1,11.9 µM (active)
2,Cc1cc(F)c(Nc2ncnc3cc(OCc4ccccc4)ccc23)cc1O,14.6 µM (active)
3,C/C=C(\C)C(=O)OCC1OC(OCC2OC(OC3(CO)OC(CO)C(O)C3O)C(O)C(O)C2O)C(O)C(O)C1O (stereo unspecified),inactive
4,O=C(/C=C/c1ccc(O)cc1)OC[C@@]1(O)C=C[C@@H]2C(C(=O)O)=CO[C@@H](O[C@@H]3O[C@H](CO)[C@@H](O)[C@H](O)[C@H]3O)[C@@H]21,inactive
5,CC(=O)[C@@H]1CC[C@]2(C(=O)O)CC[C@]3(C)C(CCC4[C@@]5(C)CC[C@H](O)C(C)(C)C5CC[C@]43C)C12 (stereo partly specified),7.09 µM (active)
6,NC(=O)c1cnc(-c2ccc(C3(N)CCC3)cc2)c(-c2ccccc2)c1,20.9 µM (active) and 580 nM (active)
7,O=C(C1OC1/C=C/c1ccc2c(c1)OCO2)N1CCCCC1 (stereo unspecified),inactive
8,Cc1cc(OCCCS(C)(=O)=O)cc(C)c1-c1cccc(COc2ccc(C3=CC(=O)NS3=O)cc2)c1 (stereo unspecified),5.17 µM (active)
9,CCCCC1CCN(CCCN2C(=O)CCc3ccccc32)CC1,2.59 µM (active)
10,CN(C)CC/C=C1\c2ccccc2Sc2ccc(Cl)cc21,15 µM (active)
11,CC(=O)Nc1nc(C)c(-c2nc(N3CCCC(O)C3)no2)s1 (stereo unspecified),16.4 µM (active)
12,CC(C)(C)c1ccc(-c2nc3c(N4CCN(Cc5ccc6nccnc6c5)CC4)cccc3[nH]2)cc1,8.2 µM (active)
13,CCCCCCOc1cc2c(cc1N(C)c1ncc(C(=O)O)cn1)C(C)(C)CCC2(C)C,6.51 µM (active)
14,Cc1cccc(N(C)C(=S)Oc2ccc3c(c2)CCC3)c1,18.4 µM (active)
15,CO[C@H]1/C=C\O[C@@]2(C)Oc3c(C)c(O)c4c(O)c(c(/C=N\N5CCN(C6CCCC6)CC5)c(O)c4c3C2=O)NC(=O)/C(C)=C\C=C/[C@H](C)[C@H](O)[C@@H](C)[C@@H](O)[C@@H](C)[C@H](OC(C)=O)[C@@H]1C,10 µM (active)
